Screens as filed in PubChem BioAssay.
CHRM1 agonist = human M1 muscarinic receptor agonism; activation, % at 3 µM; CHO-K1 hM1, Fluo-8 calcium fluorescence, agonist mode; 0% DMSO, 100% acetylcholine EC100; actives 0.33% (n = 360,000); AID 588814;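 active means activation above the run's mean compound activation plus 3 SD, cut at about 16% in these data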;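 further: peak over basal fluorescence ratio within a 140 s kinetic read after compound addition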
Target sequence (P11229 whole entry, looked up): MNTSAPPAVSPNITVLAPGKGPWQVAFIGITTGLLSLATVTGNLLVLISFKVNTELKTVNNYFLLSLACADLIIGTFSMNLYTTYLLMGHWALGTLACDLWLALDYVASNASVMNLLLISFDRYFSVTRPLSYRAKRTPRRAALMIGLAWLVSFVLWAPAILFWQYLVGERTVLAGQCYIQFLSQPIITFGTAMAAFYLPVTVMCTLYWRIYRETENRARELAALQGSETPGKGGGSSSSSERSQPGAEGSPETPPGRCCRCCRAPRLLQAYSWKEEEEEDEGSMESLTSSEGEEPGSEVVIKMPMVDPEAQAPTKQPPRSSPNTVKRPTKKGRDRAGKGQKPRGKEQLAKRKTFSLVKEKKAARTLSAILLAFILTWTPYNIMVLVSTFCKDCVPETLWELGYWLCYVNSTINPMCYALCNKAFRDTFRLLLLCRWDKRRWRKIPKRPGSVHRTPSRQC
CHRM1 PAM = positive allosteric modulators of human M1 muscarinic receptor; P11229; actives 0.088% (n = 360,000); activation, % at 3 µM; CHO-K1 hM1, Fluo-8 calcium fluorescence, ACh EC20; 0% = ACh EC20, 100% = maximal ACh; in the data active means activation above about 19%, passing the limit was not always enough
M1 ag parental = nonselective activator or artifact in parental CHO-K1 cells; Fluo-8 calcium fluorescence; scaled to maximal ATP response, vehicle zero; activation, % at 3 µM; actives 0.48% (n = 360,000); AID 602248; in the data active means activation above about 15%;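 further: untransfected CHO-K1 host cells lacking M1 receptor as counterscreen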
CHRM1 antagonist = human CHRM1 antagonism; P11229; CHO-K1 hM1, Fluo-8 calcium fluorescence, ACh EC80 antagonist; inhibition, % at 3 µM; actives 1.3% (n = 360,000); AID 588852;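 active means percent inhibition above its own plate's cutoff, namely the mean of that plate's compound wells plus 3 SD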;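 further: peak over basal fluorescence ratio during 140 s after agonist addition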
M1 PAM parental = counter-screen for M1 PAMs: effect in parental CHO-K1 cells. actives 0.02% (n = 360,000). activation, % at 3 µM. ATP EC20, Fluo-8 calcium fluorescence; 0% at ATP EC20, 100% at ATP max. AID 602247;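 active means activation above the run cutoff, the mean activation of all test compounds plus 3 SD, cut at about 40% in these data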;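 further: peak over basal fluorescence ratio in a 140 s read after ATP addition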
CHO-K1 Ca antag = counter-screen for M1 antagonists: effect in parental CHO-K1 cells; ATP-induced calcium, Fluo-8 fluorescence; inhibition, % at 3 µM; actives 0.6% (n = 360,000); AID 602250;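 active means inhibition above a per-plate cutoff, the plate's mean sample inhibition plus 3 SD, cut at about 24% in these data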
Of the large screens only hits and unclear results are named; the others gave an inactive call. A selection: hits, their analogues and other compounds. The true share with any hit is near 2.4%.

O=C(CCc1nc2ccccc2s1)OCC(=O)c1ccc[nH]1	none
O=C(Nc1cccc(C(F)(F)F)c1)Oc1ccc(Cl)c2cccnc12	M1 ag parental 16, CHRM1 antagonist 42, CHO-K1 Ca antag 36
O=C(Nc1ccccc1[N+](=O)[O-])c1cccc(N2C(=O)CCC2=O)c1	none
NC(=O)c1ccsc1NC(=O)COC(=O)CCOc1ccccc1	M1 ag parental 17.3
COc1ccc(N=C2C(=O)Nc3ccc(C)c(Br)c32)cc1	CHO-K1 Ca antag 26
COc1cccc(CN2C(=O)C(C)N(C(=O)c3ccccc3)c3ccccc32)c1 (stereo not drawn)	none
COC(=O)c1cc(CSc2nc3ccccc3c(=O)n2C)oc1C	CHRM1 antagonist 67
CCN(CC)CC#Cc1ccc(C)cc1	none
O=S(=O)(c1ccccc1)C1CON(Cc2ccccc2)C1c1ccccc1 (stereo not drawn)	CHO-K1 Ca antag 36
Cc1ccccc1NC(=O)c1ccc(CN2CCC(Cc3ccccc3)CC2)cc1	CHRM1 antagonist 55.0
O=C(CCNS(=O)(=O)c1ccc(Br)s1)NCc1ccc(F)cc1	CHO-K1 Ca antag 29.4
COc1cc(/C=C/C(=O)O)cc(S(=O)(=O)N2CCN(S(=O)(=O)c3ccc(Cl)cc3)CC2)c1OC	none
O=C(NCc1ccccc1)c1cc(C2CCCCN2S(=O)(=O)c2cccc3cccnc23)on1 (stereo not drawn)	none
CCCn1c(SCC(=O)N(C)CC(=O)Nc2ccc(C)cc2)n[nH]c1=O	none
CCOC(=O)C1CCCN(CCC(=O)Nc2ccccc2)C1 (stereo not drawn)	none
Cn1c(COc2ccccc2O)[n+](C)c2ccccc21	none
CCN(CC)CCCN(Cc1cc2cc3c(cc2[nH]c1=O)OCO3)C(=S)NCCCOC	CHO-K1 Ca antag 24
Cc1ccc(-c2nc3ncccc3o2)cc1NC(=O)c1cc2ccccc2o1	none
COc1ccc(C(=O)NCC(c2ccco2)N2CCc3ccccc32)c(OC)c1 (stereo not drawn)	M1 PAM parental 48
COc1ccc(CNC(=O)C(=O)NCC2OCCN2S(=O)(=O)c2ccccc2)cc1 (stereo not drawn)	none
Brc1ccc(-c2c[n+]3c(n2-c2ccccc2)SCC3)cc1	CHRM1 antagonist 73
CC(C)[C@@H](C(=O)NCC1CCC(C(=O)O)CC1)n1nnc2ccccc2c1=O (stereo partly drawn)	none
O=C1NC(c2cccc([N+](=O)[O-])c2)Oc2ccccc21 (stereo not drawn)	CHO-K1 Ca antag 27
Cc1ccccc1NC(=O)NCCCN1CCN(C2CCCCC2)CC1	none
O=[N+]([O-])c1ccc(NC2CCN(Cc3ccccc3)CC2)c([N+](=O)[O-])c1	none
Cc1ccc(C)c(NC(=O)C2CCCN2/C=C/C(=O)C(F)(F)F)c1 (stereo not drawn)	CHO-K1 Ca antag 26
COc1ccc(S(=O)(=O)NCCSCc2ccco2)cc1	CHO-K1 Ca antag 28
CCNC(=S)NNC(=S)NCc1ccccc1	none
CC(C)C[C@@H](NC(=O)C1CCC(CNC(=O)[C@@H]2CCCN2C(=O)OC(C)(C)C)CC1)C(=O)O (stereo partly drawn)	CHRM1 antagonist 100.8
COc1ccccc1N1CCN(C(=O)c2n[nH]c3ccccc23)CC1	none
Cc1ccc(/C=C2\SC(=S)N(CCC(=O)N3CCCCC3)C2=O)cc1	none
CN1CCCN(S(=O)(=O)c2ccccc2)CC1	CHRM1 antagonist 33
O=C(Nc1ccc(Cl)cc1)c1ccc(CN2CCc3ccccc3C2)cc1	none
COc1ccccc1C(CNC(=O)c1cccc(S(=O)(=O)NCc2ccccc2)c1)N(C)C (stereo not drawn)	CHRM1 antagonist 50
CC(OC(=O)C1CCN(S(=O)(=O)c2ccc(C(C)(C)C)cc2)CC1)C(=O)N(C)C1CCCCC1 (stereo not drawn)	none
O=C(COC(=O)Cc1ccsc1)NC(c1ccccc1)c1ccccc1	none
COc1cc(C)c(Br)cc1S(=O)(=O)NCCCN1CCOCC1	M1 ag parental 20
O=C(Nc1ccccc1C(=O)NCCc1ccc(O)cc1)c1ccco1	none
O=C(CN1CCC(O)CC1)N1c2ccccc2C=Cc2ccccc21	CHRM1 antagonist 47.0
CN(CC(=O)Nc1ccc(F)cc1)C(=O)CSc1ccc2c(c1)OCCO2	none
COc1ccccc1N(C)S(=O)(=O)c1ccc(C(=O)NCC(c2ccco2)N2CCCCC2)cc1 (stereo not drawn)	none
CSCCC(NS(=O)(=O)c1ccccc1)C(=O)Nc1nccs1 (stereo not drawn)	none
CCOc1cc(/C=C/C(=O)Nc2ccc(C(=O)NCCN(CC)CC)cc2)ccc1OCC(C)C	CHRM1 antagonist 63.9
Cc1nn(Cc2ccc(Cl)c(Cl)c2)c(C)c1NC(=O)c1cc(CC(C)C)on1	CHRM1 antagonist 29
CC(=O)OC(C[N+]1(C)CCCCCC1)c1ccccc1 (stereo not drawn)	CHRM1 antagonist 56.9
Cc1sc(NC(=O)CN(Cc2ccc(F)cc2)C(=O)C(C)(C)C)c(C(N)=O)c1C	none
NC(=O)CC(NC(=O)Cc1ccc(Br)cc1)c1ccc(NC2CCN(Cc3ccccc3)CC2)c([N+](=O)[O-])c1 (stereo not drawn)	CHRM1 antagonist 43
CC(=O)Oc1cc2c(cc1Cl)C1(CC(c3ccccc3Cl)O2)CC(C)(C)NC(=S)N1 (stereo not drawn)	CHRM1 antagonist 47
CCOc1ccc(-n2c(-c3ccc(Br)cc3)c[n+]3c2CCCCC3)cc1	CHRM1 antagonist 29.7
Cc1ccc(S(=O)(=O)NCCc2ccncc2)cc1C	M1 ag parental 18
C#CCN(C[C@H]1[C@H](OC(=O)NCCCCCC)[C@H](OC(=O)NCCCCCC)C[C@@H](C(=O)OC)[C@H]1C(=O)OC)S(=O)(=O)c1ccc(C)cc1	none
CCCNCc1cc(Br)ccc1OCC(=O)NCCc1ccccc1	none
FC(F)(F)c1cccc(/C=N/NC(=S)NC2CCCCC2)c1	M1 ag parental 18.6
Cn1cc(S(=O)(=O)N2CCc3ccccc32)cc1C(=O)NC(C)(C)C	CHRM1 antagonist 32, CHO-K1 Ca antag 26
CCCS(=O)(=O)c1nc(S(=O)(=O)c2ccc(C)cc2)c(N2CCCC(C)C2)s1 (stereo not drawn)	none
C=CCc1ccccc1OCC(O)CN1CCN(C(=O)OCC)CC1 (stereo not drawn)	CHRM1 agonist 43.0
